# Assay results reported in PubChem BioAssay (NCI).
# The panel holds about 79,000 compounds, 15% with a hit somewhere; the sample as a whole holds those more often. Values without a mark were called inactive. Calls of active or inactive are those of the source. No stated cut-off is given here; in the data, active means growth inhibition above about 70%; inactive means the rest.
# Key:
# [1] = NCI Yeast Anticancer Drug Screen. Data for the mec2-1 strain (AID 157); conditions: S. cerevisiae mec2-1 strain, hits give high values
# Summary of the method: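 Using mec2-1 yeast: add compound, measure growth, express inhibition versus vehicle-treated cultures.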
# [2] = NCI Yeast Anticancer Drug Screen. Data for the rad14 strain (AID 159);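 further: 0% = growth of vehicle-treated control cultures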; conditions: S. cerevisiae rad14 strain growth inhibition, hits give high values
# Summary of the method: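 Compound-treated yeast with a defined DNA-repair lesion; growth inhibition normalised to vehicle-treated cultures.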
# [3] = NCI Yeast Anticancer Drug Screen. Data for the sgs1 mgt1 strain (AID 161);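 further: 0% = growth of cultures given vehicle only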; conditions: S. cerevisiae sgs1 mgt1 strain, hits give high values
# Summary of the method: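 Percent growth inhibition was derived by comparing compound-exposed mutant yeast with vehicle-exposed cultures. The strain carries alterations in DNA damage repair.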
# [4] = NCI Yeast Anticancer Drug Screen. Data for the CLN2oe strain (AID 163);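 further: 0% = growth of vehicle-only control cultures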; conditions: S. cerevisiae CLN2oe strain, hits give high values
# Summary of the method: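 Whole-cell yeast growth assay. A strain engineered for altered cell-cycle control received compound, and inhibition relative to vehicle-treated cultures was recorded.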
# [5] = NCI Yeast Anticancer Drug Screen. Data for the cln2 rad14 strain (AID 165);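 further: 0% = growth equal to vehicle treated cultures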; conditions: S. cerevisiae cln2 rad14 strain, hits give high values
# Summary of the method: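 Yeast strain cln2 rad14, bearing defects in cell cycle control and DNA repair, serves as the test system; values reflect growth inhibition compared with vehicle.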
# [6] = NCI Yeast Anticancer Drug Screen. Data for the bub3 strain (AID 167); conditions: S. cerevisiae bub3 mutant strain, hits give high values
# Summary of the method: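 Growth of a checkpoint-deficient yeast mutant is measured after compound exposure. Values represent inhibition relative to vehicle.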
# [7] = NCI Yeast Anticancer Drug Screen. Data for the wt2 strain (AID 169);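 further: 0% = growth of vehicle-treated yeast cultures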; conditions: S. cerevisiae wt2 strain growth inhibition, hits give high values
# Summary of the method: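 Treated yeast vs. vehicle-treated yeast: growth inhibition determined.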
# [8] = NCI Yeast Anticancer Drug Screen. Data for the mlh1 strain (AID 171);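 further: 0% = growth of vehicle-treated control cultures of the same strain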; conditions: S. cerevisiae mlh1 strain growth inhibition, hits give high values
# Summary of the method: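 A yeast strain with a defined genetic lesion serves as the test organism. Cultures receive compound or vehicle, and growth is measured.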
# [9] = NCI Yeast Anticancer Drug Screen. Data for the sgs1 strain (AID 173);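 further: 0% = growth of vehicle-only control cultures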; conditions: S. cerevisiae sgs1 mutant, hits give high values
# Summary of the method: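 A genetically defined yeast mutant is incubated with the test compound, and its growth is compared to that of the same strain given vehicle.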
# [10] = NCI Yeast Anticancer Drug Screen. Data for the mlh1 rad18 strain (AID 175); conditions: S. cerevisiae mlh1 rad18 strain growth inhibition, hits give high values
# Summary of the method: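 Steps: expose repair-defective yeast to compound; measure growth; express inhibition against vehicle-treated controls.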
# [11] = NCI Yeast Anticancer Drug Screen. Data for the rad18 strain (AID 177); conditions: S. cerevisiae rad18 mutant growth inhibition, hits give high values
# Summary of the method: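 Measured value is growth inhibition of a yeast strain bearing a DNA repair alteration, referenced to vehicle-treated cells.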
# [12] = NCI Yeast Anticancer Drug Screen. Data for the rad52 strain (AID 147);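 further: 0% = growth of vehicle-treated control cultures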; conditions: S. cerevisiae rad52 mutant growth inhibition, hits give high values
# Summary of the method: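 Here a repair-compromised yeast strain receives each compound; its growth is then quantified and normalised to vehicle-only controls.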
# [13] = NCI Yeast Anticancer Drug Screen. Data for the wt1 strain (AID 149);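 further: 0% = growth of vehicle-treated wt1 cultures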; conditions: S. cerevisiae wt1 strain (SPY 50644) growth inhibition, hits give high values
# Summary of the method: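 Readout: yeast growth inhibition, normalised to vehicle controls, in the wt1 strain exposed to test compounds.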
# [14] = NCI Yeast Anticancer Drug Screen. Data for the rad50EPP+ strain (AID 151);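 further: 0% = growth of vehicle-treated control cultures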; conditions: S. cerevisiae rad50 mutant strain, hits give high values
# Summary of the method: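 Read-out is yeast growth inhibition relative to vehicle; cells used were the rad50EPP+ strain.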
# [15] = NCI Yeast Anticancer Drug Screen. Data for the mgt1 strain (AID 153); conditions: S. cerevisiae mgt1 mutant growth inhibition, hits give high values
# Summary of the method: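 Measured: inhibition of mgt1 yeast growth by compound, normalized to vehicle-treated cultures.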
# [16] = NCI Yeast Anticancer Drug Screen. Data for the rad50 strain (AID 155);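 further: 0% = growth of vehicle-only cultures of the same strain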; conditions: S. cerevisiae rad50 strain growth inhibition, hits give high values
# Summary of the method: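 Compounds were tested on a yeast strain with an engineered DNA damage repair alteration; the reported value is growth inhibition normalised to vehicle treatment.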
# [17] = at 5.0 µM (retest, dose inferred, filed as 0.5)
# [18] = at 50.0 µM (retest, dose inferred, filed as 5.0)
smiles,measurement,setting,value
CCCCN(CCCC)CCC(O)c1cc2c(Cl)cc(Cl)cc2c2cc(C(F)(F)F)ccc12 (stereo unspecified),growth inhibition,[1]; [17],53%
same,growth inhibition,[1]; at 11.0 µM,98% (active)
same,growth inhibition,[1]; at 33.0 µM,99% (active)
same,growth inhibition,[1]; [18],98% (active)
same,growth inhibition,[1]; at 50.0 µM,89.7% (active)
same,growth inhibition,[1]; at 100.0 µM,96% (active)
same,growth inhibition,[2]; at 1.2 µM,23%
same,growth inhibition,[2]; at 3.7 µM,20%
same,growth inhibition,[2]; at 11.0 µM,98% (active)
same,growth inhibition,[2]; at 33.0 µM,99% (active)
same,growth inhibition,[2]; at 100.0 µM,96% (active)
same,growth inhibition,[3]; [17],56%
same,growth inhibition,[3]; [18],97% (active)
same,growth inhibition,[3]; at 50.0 µM,86.5% (active)
same,growth inhibition,[4]; at 1.2 µM,22%
same,growth inhibition,[4]; at 3.7 µM,20%
same,growth inhibition,[4]; at 11.0 µM,98% (active)
same,growth inhibition,[4]; at 33.0 µM,99% (active)
same,growth inhibition,[4]; at 100.0 µM,95% (active)
same,growth inhibition,[5]; [17],67%
same,growth inhibition,[5]; [18],96% (active)
same,growth inhibition,[5]; at 50.0 µM,85.5% (active)
same,growth inhibition,[6]; at 1.2 µM,10%
same,growth inhibition,[6]; at 3.7 µM,3%
same,growth inhibition,[6]; [17],-17%
same,growth inhibition,[6]; at 11.0 µM,97% (active)
same,growth inhibition,[6]; at 33.0 µM,99% (active)
same,growth inhibition,[6]; [18],96% (active)
same,growth inhibition,[6]; at 50.0 µM,82.7% (active)
same,growth inhibition,[6]; at 100.0 µM,96% (active)
same,growth inhibition,[7]; at 1.2 µM,-46%
same,growth inhibition,[7]; at 3.7 µM,18%
same,growth inhibition,[7]; at 11.0 µM,98% (active)
same,growth inhibition,[7]; at 33.0 µM,96% (active)
same,growth inhibition,[7]; at 100.0 µM,90% (active)
same,growth inhibition,[8]; at 1.2 µM,14%
same,growth inhibition,[8]; at 3.7 µM,23%
same,growth inhibition,[8]; at 11.0 µM,98% (active)
same,growth inhibition,[8]; at 33.0 µM,99% (active)
same,growth inhibition,[8]; at 100.0 µM,96% (active)
same,growth inhibition,[9]; at 1.2 µM,18%
same,growth inhibition,[9]; at 3.7 µM,18%
same,growth inhibition,[9]; at 11.0 µM,99% (active)
same,growth inhibition,[9]; at 33.0 µM,99% (active)
same,growth inhibition,[9]; at 100.0 µM,95% (active)
same,growth inhibition,[10]; [17],62%
same,growth inhibition,[10]; [18],97% (active)
same,growth inhibition,[10]; at 50.0 µM,82.8% (active)
same,growth inhibition,[11]; at 1.2 µM,26%
same,growth inhibition,[11]; at 3.7 µM,29%
same,growth inhibition,[11]; at 11.0 µM,98% (active)
same,growth inhibition,[11]; at 33.0 µM,99% (active)
same,growth inhibition,[11]; at 100.0 µM,94% (active)
COc1cccc2c1C(=O)c1c(O)c3c(c(O)c1C2=O)C[C@@](O)(C(C)=O)C[C@@H]3OC1CC(OC(C)=O)C(OC(C)=O)C(C)O1 (stereo partly specified),growth inhibition,[12]; at 1.2 µM,-12%
same,growth inhibition,[12]; at 3.7 µM,-7%
same,growth inhibition,[12]; at 11.0 µM,37%
same,growth inhibition,[12]; at 33.0 µM,48%
same,growth inhibition,[12]; at 100.0 µM,40%
same,growth inhibition,[13]; at 1.2 µM,-26%
same,growth inhibition,[13]; at 3.7 µM,-43%
same,growth inhibition,[13]; at 11.0 µM,-46%
same,growth inhibition,[13]; at 33.0 µM,-24%
same,growth inhibition,[13]; at 100.0 µM,-28%
same,growth inhibition,[14]; at 1.2 µM,-11%
same,growth inhibition,[14]; at 3.7 µM,-16%
same,growth inhibition,[14]; at 11.0 µM,-7%
same,growth inhibition,[14]; at 33.0 µM,7%
same,growth inhibition,[14]; at 100.0 µM,36%
same,growth inhibition,[15]; at 1.2 µM,-41%
same,growth inhibition,[15]; at 3.7 µM,-51%
same,growth inhibition,[15]; at 11.0 µM,-33%
same,growth inhibition,[15]; at 33.0 µM,-22%
same,growth inhibition,[15]; at 100.0 µM,-11%
same,growth inhibition,[16]; at 1.2 µM,-40%
same,growth inhibition,[16]; at 3.7 µM,-11%
same,growth inhibition,[16]; [17],22%
same,growth inhibition,[16]; at 11.0 µM,39%
same,growth inhibition,[16]; at 33.0 µM,51%
same,growth inhibition,[16]; [18],76% (active)
same,growth inhibition,[16]; at 50.0 µM,56.2%
same,growth inhibition,[16]; at 100.0 µM,47%
same,growth inhibition,[1]; at 1.2 µM,-64%
same,growth inhibition,[1]; at 3.7 µM,-46%
same,growth inhibition,[1]; [17],13%
same,growth inhibition,[1]; at 11.0 µM,-34%
same,growth inhibition,[1]; at 33.0 µM,-25%
same,growth inhibition,[1]; [18],41%
same,growth inhibition,[1]; at 50.0 µM,60%
same,growth inhibition,[1]; at 100.0 µM,1%
same,growth inhibition,[2]; at 1.2 µM,-35%
same,growth inhibition,[2]; at 3.7 µM,-3%
same,growth inhibition,[2]; at 11.0 µM,-6%
same,growth inhibition,[2]; at 33.0 µM,10%
same,growth inhibition,[2]; at 100.0 µM,29%
same,growth inhibition,[3]; [17],98% (active)
same,growth inhibition,[3]; [18],96% (active)
same,growth inhibition,[3]; at 50.0 µM,77% (active)
same,growth inhibition,[4]; at 1.2 µM,3%
same,growth inhibition,[4]; at 3.7 µM,-2%
same,growth inhibition,[4]; at 11.0 µM,12%
same,growth inhibition,[4]; at 33.0 µM,11%
same,growth inhibition,[4]; at 100.0 µM,19%
same,growth inhibition,[5]; [17],96% (active)
same,growth inhibition,[5]; [18],97% (active)
same,growth inhibition,[5]; at 50.0 µM,17.3%
same,growth inhibition,[6]; at 1.2 µM,-54%
same,growth inhibition,[6]; at 3.7 µM,-38%
same,growth inhibition,[6]; [17],98% (active)
same,growth inhibition,[6]; at 11.0 µM,-50%
same,growth inhibition,[6]; at 33.0 µM,-35%
same,growth inhibition,[6]; [18],97% (active)
same,growth inhibition,[6]; at 50.0 µM,75.7% (active)
same,growth inhibition,[6]; at 100.0 µM,-4%
same,growth inhibition,[7]; at 1.2 µM,-23%
same,growth inhibition,[7]; at 3.7 µM,-18%
same,growth inhibition,[7]; at 11.0 µM,-2%
same,growth inhibition,[7]; at 33.0 µM,0%
same,growth inhibition,[7]; at 100.0 µM,12%
same,growth inhibition,[8]; at 1.2 µM,-41%
same,growth inhibition,[8]; at 3.7 µM,-37%
same,growth inhibition,[8]; at 11.0 µM,-30%
same,growth inhibition,[8]; at 33.0 µM,-8%
same,growth inhibition,[8]; at 100.0 µM,18%
same,growth inhibition,[9]; at 1.2 µM,-17%
same,growth inhibition,[9]; at 3.7 µM,-23%
same,growth inhibition,[9]; at 11.0 µM,-14%
same,growth inhibition,[9]; at 33.0 µM,-3%
same,growth inhibition,[9]; at 100.0 µM,-9%
same,growth inhibition,[10]; [17],23%
same,growth inhibition,[10]; [18],62%
same,growth inhibition,[10]; at 50.0 µM,82.7% (active)
same,growth inhibition,[11]; at 1.2 µM,-28%
same,growth inhibition,[11]; at 3.7 µM,-29%
same,growth inhibition,[11]; at 11.0 µM,-16%
same,growth inhibition,[11]; at 33.0 µM,-5%
same,growth inhibition,[11]; at 100.0 µM,-1%
